This is an account of results in PubChem BioAssay AID651610 (Broad Institute, 2012).

Usually inhibition stands for the drop in the measured response relative to a control, in per cent.

SMILES strings stand for the structures. Out of some 360,000 compounds screened, about 3,900 (1.1%) were called active. The sample holds actives, similar compounds and a random draw of the others, so the mix is not that of the screen. Unmarked numbers belong to inactive results.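 Rule for the calls: active = mean replicate inhibition score of at least 50 and every replicate individually at or above 50; inconclusive = only one of the two criteria met; inactive = mean below 50 and not all replicates reaching 50.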

This assay can be described thus: blockers of JRFL envelope-mediated fusion – HeLa-JRFL effector, CEM21 target cells, luciferase, primary screen (AID 651610).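 Note: 0% = plate neutral controls and 100% = maraviroc near 300 nM.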 The settings on record: HeLa-JRFL Env/CEM21 cell fusion, hits give high values; at 16.7 µM unless noted.
On to `CCC(C)c1ccccc1N1CC(C(=O)N2CCN(S(=O)(=O)c3ccc(F)cc3)CC2)CC1=O` (stereo not given), for which the inhibition was 18.5% [at 12.3 µM]. Under `c1ccc(CNc2ncnc3[nH]ncc23)cc1` stands 27.4% [at 12.3 µM]. Under `CCCCCCCCn1c2c(c(=N)c3c1CCC3)CCCC2` stands 64.5% [at 12.3 µM] (active); under `C[C@H]1CCCCO[C@@H](CN(C)S(=O)(=O)c2ccc(Cl)cc2)[C@@H](C)CN([C@@H](C)CO)C(=O)c2cc(NS(=O)(=O)c3cn(C)cn3)ccc2O1`, 3.67%; under `C[C@H](CO)N1C[C@H](C)[C@@H](CN(C)Cc2ccc3c(c2)OCO3)Oc2c(cccc2N(C)C)C1=O`, -26.8%. Under `C[C@@H]1CN([C@H](C)CO)C(=O)c2cc(NC(=O)Nc3ccc(C(F)(F)F)cc3)ccc2O[C@@H](C)CCCCO[C@@H]1CN(C)Cc1ccc(C(F)(F)F)cc1` stands 32%; under `C=CC[n+]1c(-c2ccc(C)cc2)csc1NNC(=O)Nc1ccccc1`, 77.7% [at 12.3 µM] (active). Consider `Cc1ccc2nc(-c3ccc(Br)cc3)cn2c1`, for which the inhibition is 34.5% [at 12.3 µM].

Take `COc1cc(/C=C(/NC(=O)c2ccc(Cl)cc2Cl)C(=O)O)cc(OC)c1OC`: the inhibition is 4.88% [at 12.3 µM]. Under `CN(C(=O)CN1C(=O)/C(=C/c2ccc(Cl)cc2)SC1=S)C1CCS(=O)(=O)C1` (stereo not given) stands 55.1% [at 12.3 µM] (active). Under `CCCN(C)C[C@H]1OCCCC[C@@H](C)Oc2ccc(NC(=O)Nc3ccc(F)cc3)cc2C(=O)N([C@@H](C)CO)C[C@H]1C` stands -12.4%; under `COc1ccc(NC(=O)Nc2ccc3c(c2)C(=O)N([C@H](C)CO)C[C@H](C)[C@@H](CN(C)Cc2ccc(C(=O)O)cc2)OCCCC[C@H](C)O3)cc1`, -1.91%. As to `CC1(C)Cc2c(sc3nc(SCC(=O)NCc4ccccc4)n(-c4ccccc4)c(=O)c23)CS1`, the inhibition is 138% [at 12.3 µM] (active). Under `COc1ccc(-c2nn(C)c(=O)c3ccccc23)cc1CNC(=O)C1CCCCC1` stands 23.3% [at 12.3 µM]; under `C[C@H](CO)N1C[C@H](C)[C@@H](CN(C)S(=O)(=O)c2ccccc2)Oc2c(NC(=O)c3ccc(-c4nccs4)cc3)cccc2C1=O`, -55.7%; under `COCCCNC(=O)c1ccc(-c2c(C)noc2C)c2ccoc12`, -11% [at 12.3 µM]. On to `COc1ccc(NC(=O)c2oc3ccc(S(=O)(=O)N4CCOCC4)cc3c2C)cc1`, for which the inhibition was 6.27% [at 12.3 µM].

Take `O=C(Nc1ccn(CCCNCc2ccc3[nH]ccc3c2)c(=O)n1)OCc1ccccc1`: the inhibition was 1.22% [at 12.3 µM]. On to `O=C(Nc1ccc(N2CCN(C(=O)c3ccccc3)CC2)c(Cl)c1)c1ncn[nH]1`, for which the inhibition is 5.87% [at 12.3 µM]. Under `CCOc1cc(/C=C(/C#N)c2ccc(Cl)cc2)cc(Cl)c1OCC(=O)O` stands 58% [at 12.3 µM] (active). Under `C#CC(C)(C)NC(=O)CSc1nc2c(c(=O)n(C)c(=O)n2C)n1CCCC` stands -13.9% [at 12.3 µM]; under `CN(C)CC(=O)N[C@H]1CC[C@H](CCNC(=O)C2CCCCC2)O[C@H]1CO`, -245%. As for `CC(=O)Nc1ccc(S(=O)(=O)N2CCN(C3CCCCCCC3)CC2)cc1`, the inhibition is -36.4% [at 12.3 µM]. With `CC1CCN(C(=O)c2ccc3c(c2)NC(=O)CN3)CC1`, the inhibition is 1.27% [at 12.3 µM]. For `Fc1ccc(N2N=C(c3cccs3)CC2c2ccco2)c(F)c1` (stereo not given), the inhibition is 55.9% [at 12.3 µM] (active). Under `CN1CCn2cnc(C(=O)NCC(=O)OC(C)(C)C)c2C1=O` stands 2.91% [at 12.3 µM]. For `COc1ccc(CNc2nccs2)cc1`, the inhibition was -9.44% [at 12.3 µM]. Under `CN(c1ccc2nc3ccccc3c(=O)n2n1)C1CCCCC1` stands 68.2% [at 12.3 µM] (active); under `C[C@H](CO)N1C[C@H](C)[C@H](CN(C)C(=O)Nc2ccc(F)cc2)Oc2c(NC(=O)c3cnccn3)cccc2C1=O`, 30.7%; under `Cn1c(C(=O)N2CCC(C(N)=O)CC2)cc2c(=O)n(C)c3ccccc3c21`, 0.068% [at 12.3 µM]. Take `CN(C)CCCn1c(=O)n(Cc2ccccc2)c(=O)c2c3c(sc21)CCCCC3`: the inhibition is 63.7% [at 12.3 µM] (active). Consider `COC(=O)[C@]12C[C@H](CC(=O)NCCC(C)C)C(=O)N(CCc3ccc(OC)c(OC)c3)C1=C[C@H](C(C)(C)C)O[C@@H]2C`, for which the inhibition was 14.5% [at 12.3 µM].

Turning to `CC(C)NC(=O)Nc1ccc2c(c1)CC(=O)N([C@H](C)CO)C[C@@H](C)[C@H](CN(C)S(=O)(=O)c1ccccc1)O2`, the inhibition was 2.93%. Consider `NC(=S)NN=Cc1ccc(OC(=O)COc2cc(Cl)c(Cl)cc2Cl)cn1`, for which the inhibition is 74.3% [at 12.3 µM] (active). Under `COc1ccc(C#Cc2cnc3c(c2)C(=O)N([C@H](C)CO)C[C@@H](C)[C@@H](CN(C)C(=O)CN(C)C)O3)cc1` stands -3.11%; under `O=C(NCC[C@@H]1CC[C@H](NC(=O)C2CC2)[C@H](CO)O1)c1cnccn1`, 1.75%; under `CC(C)C[C@@H](COCc1ccc(Cl)cc1)N1CCN(C(=O)c2ccc(Cl)cc2Cl)CCC1=O`, -24.6% [at 12.3 µM].

Turning to `C[C@@H]1CCCCO[C@H](CN(C)C(=O)Nc2ccc(C(F)(F)F)cc2)[C@@H](C)CN([C@@H](C)CO)C(=O)c2cc(NS(=O)(=O)c3cccs3)ccc2O1`, the inhibition was 3.25%. Under `Cc1ccc(OCC(=O)N2CCN(C(=O)c3cccnc3)CC2)cc1` stands -3.51% [at 12.3 µM]; under `COc1ccc(-n2c(C)cc(C(=O)COC(=O)c3cc(OC)c(OC)cc3NC(=O)c3cccs3)c2C)cc1`, -7.79% [at 12.3 µM].

On to `CC1CCCN(c2cccc3c2S(=O)(=O)N(Cc2ccc(F)cc2)[C@@H](C)[C@H](c2ccccc2)O3)C1` (stereo not given in full), for which the inhibition was -2.41% [at 12.3 µM]. As for `Cc1ccccc1C1CC(c2cccs2)=NN1S(C)(=O)=O` (stereo not given), the inhibition is -91.6% [at 12.3 µM].

On to `Cc1cccc(NC(=O)c2nc[nH]c2C(=O)NCC(=O)OCc2ccccc2)c1`, for which the inhibition was 55.2% [at 12.3 µM] (active). Under `COc1ccc(-c2cnc3c(c2)C(=O)N([C@@H](C)CO)C[C@H](C)[C@H](CN(C)C(=O)Cc2cccnc2)O3)cc1` stands -3.34%. Under `O=C(C[C@H]1CC[C@H](NS(=O)(=O)c2ccccc2)[C@H](CO)O1)NCc1ccncn1` stands 2.23%.
